Values joined by “and” are separate entries in the source; they are usually repeats but may differ in a detail not shown here. Equal values may be shown once. Unmarked numbers belong to inactive results. Results filed as inconclusive are left out. A call without a number means that no potency is given here. Active and inactive are the calls of the source. Unless noted, the call rests on the fitted dose curve.
Key:
[1] = biological target: Estrogen receptor (Homo sapiens) (UniProt P03372); test: qHTS assay for small molecule antagonists of estrogen receptor alpha signaling (AID 588513; active means well fitted curve in the direction sought with a large enough effect in the signal ratio, with a control signal flat, not every such curve was filed as active; the % refers to the signal ratio)
Method in brief: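 Beta-lactamase reporter, antagonist mode, HEK 293 GripTite cells; 0.5nM E2 stimulus, 18 h, 37 C; CCF4 dye 2 h RT; fluorescence. IC50 and efficacy from Hill fits, normalized to E2 and DMSO.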

[2] = biological target: Estrogen receptor (Homo sapiens) (UniProt P03372); test: qHTS assay for small molecule agonists of estrogen receptor alpha signaling (AID 588514); further: nearly all actives have a fitted effect of over 70% in size; further: potency means the concentration at half of the fitted maximal effect
Method in brief: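 Fluorescence from CCF4 cleavage reports ER-alpha-driven beta-lactamase expression in HEK 293 cells treated 18 hrs at 37 C. Data normalized to 17-beta-estradiol (20 nM) and DMSO, fitted to Hill equation.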

[3] = biological target: Bile acid receptor (Homo sapiens) (UniProt Q96RI1); test: qHTS assay for small molecule antagonists of farnesoid X receptor signaling (AID 588526)
Method in brief: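 Beta-lactamase reporter antagonist mode: HEK293T FXR-UAS-bla cells, titrated compound, CDCA stimulation, 16 h 37 C, CCF4 dye 2 h RT. Data normalized to CDCA 50 uM and DMSO; Hill-fit IC50.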

[4] = biological target: Glucocorticoid receptor (Homo sapiens) (UniProt P04150); test: qHTS assay for small molecule antagonists of glucocorticoid receptor signaling (AID 588533; active means well fitted inhibition curve with a large enough effect in the signal ratio, with a control signal flat, not every such curve was filed as active; the % refers to the signal ratio;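 further: cells stimulated with 2 nM dexamethasone as agonist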)
Method in brief: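 Antagonist-mode qHTS: compound titrations added to GRE-bla HeLa cells, then dexamethasone 2 nM final; 18 h, 37 C. CCF4 FRET fluorescence normalized to dexamethasone and DMSO; IC50 from Hill fit.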

[5] = biological target: Peroxisome proliferator-activated receptor gamma (Homo sapiens) (UniProt P37231); test: qHTS assay for small molecule antagonists of peroxisome proliferator-activated receptor gamma signaling (AID 588537; active means well fitted inhibition curve with a large enough effect in the signal ratio, with a control signal flat, not every such curve was filed as active; the % refers to the signal ratio;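 further: reporter cells co-stimulated with 50 nM rosiglitazone agonist during compound treatment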)
Method in brief: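 Cell-based beta-lactamase assay; GW9662 served as the antagonist control. Stimulation used rosiglitazone, final 50 nM, 16 h, 37 C.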

[6] = biological target: Vitamin D3 receptor (Homo sapiens) (UniProt P11473); test: qHTS assay for small molecule agonists of vitamin D receptor signaling (AID 588543)
Method in brief: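 β-lactamase reporter, VDR-UAS-bla HEK293T, agonist mode. Cells plated 5 h at 37 °C, compound titration 16 h at 37 °C, CCF4 dye 2 h RT, ratio 460/530 nm. Hill fit → EC50, efficacy vs 50 nM 1α,25-(OH)2D3.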

[7] = biological target: Retinoic acid receptor RXR-alpha (Homo sapiens) (UniProt P19793); test: qHTS assay for small molecule agonists of retinoid X receptor alpha signaling (AID 588544)
[8] = biological target: Thyroid hormone receptor beta (Homo sapiens) (UniProt P10828); test: qHTS assay for small molecule agonists of thyroid hormone receptor beta signaling (AID 588545)
Method in brief: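 Stimulation of a TR-driven beta-lactamase reporter was quantified in GripTite HEK 293 cells. Compound series ran for 18 hrs; curves were normalized to T3 and DMSO controls and fitted to yield EC50.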

[9] = biological target: Thyroid hormone receptor beta (Homo sapiens) (UniProt P10828); test: qHTS assay for small molecule antagonists of thyroid hormone receptor beta signaling (AID 588547; active means well fitted inhibition curve with a large enough effect in the signal ratio, with a control signal flat, not every such curve was filed as active; the % refers to the signal ratio;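 further: cells stimulated with 0.4 nM T3 agonist during compound exposure; series mostly up to about 77 µM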); settings: TR-UAS-bla HEK293, beta-lactamase ratio, antagonist mode, 18 h
Method in brief: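 Inhibition of T3-driven (0.4nM final) beta-lactamase reporter activity was measured over 0.59 nM to 92 uM compound after 18 h at 37 C. The cells were GripTite HEK293 TR-UAS-bla in charcoal/dextran-stripped serum, with CCF4 ratio read-out and IC50 from Hill fits.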

[10] = qHTS assay for small molecule agonists of the antioxidant response element (ARE) signaling pathway (AID 651741; active means well fitted activation curve with a large enough effect in the signal ratio; the % refers to the signal ratio; further: potency means the concentration at half of the fitted maximal effect)
Method in brief: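 Agonist activity is measured as ARE-driven beta-lactamase expression in a stable HepG2 reporter line, using 16 h compound treatment at 37 C and a FRET substrate fluorescence readout after 2 h.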

[11] = qHTS assay for small molecule activators of the nuclear factor-kappa B (NF-kB) signaling pathway (AID 651749; active means well fitted activation curve with a large enough effect in the signal ratio; the % refers to the signal ratio; further: series mostly up to about 77 µM); settings: NF-kB-bla ME-180 cells, beta-lactamase FRET ratio, 16 h; activation: stronger effect = higher value
Method in brief: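 FRET-based beta-lactamase detection in ME-180 cells reports NF-kB response-element-driven transcription following overnight (16 hr) compound treatment.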

[12] = qHTS assay for small molecule agonists of the antioxidant response element (ARE) signaling pathway measured by Nrf2-dependant transcriptional activity (AID 720636; active means well fitted activation curve with a large enough effect in the repeat runs)
Method in brief: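 ARE-luc HepG2 cells carrying an Nrf2-responsive luciferase reporter, in medium with 1% dialyzed FBS, exposed to compound for 16 hr at 37 C, 5% CO2. Luminescence read 30 min after ONE-Glo addition.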

[13] = qHTS assay for small molecule activators of the human pregnane X receptor (PXR) signaling pathway (AID 720659; call rule not given here)
[14] = biological target: Glucocorticoid receptor (Homo sapiens) (UniProt P04150); test: qHTS assay for small molecule agonists of glucocorticoid receptor signaling (AID 588532; active means well fitted curve in the direction sought with a large enough effect in the signal ratio, with a control signal flat; the % refers to the signal ratio); settings: HeLa MMTV-bla, beta-lactamase ratio, agonist, 18 h; stronger effect = higher value; percent of dexamethasone control, DMSO zero
Method in brief: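 Agonist-mode qHTS: GRE-driven beta-lactamase in HeLa cells exposed 18 h to titrated compounds (up to 92 uM), then CCF4 ratio read after 2 h at RT; Hill-fitted EC50, efficacy relative to 0.1 uM dexamethasone.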

[15] = biological target: Peroxisome proliferator-activated receptor delta (Homo sapiens) (UniProt Q03181); test: qHTS assay for small molecule antagonists of peroxisome proliferator-activated receptor delta signaling (AID 588535; active means well fitted inhibition curve with a large enough effect in the signal ratio, with a control signal flat, not every such curve was filed as active; the % refers to the signal ratio)
Method in brief: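 Antagonist-mode qHTS using GeneBLAzer PPAR-delta-UAS-bla HEK293T cells; compound exposure 18 hrs at 37 C over a titration. Ratiometric CCF4 fluorescence at 460/530 nm; concentration-response points fitted to the Hill equation.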

[16] = biological target: Peroxisome proliferator-activated receptor delta (Homo sapiens) (UniProt Q03181); test: qHTS assay for small molecule agonists of peroxisome proliferator-activated receptor delta signaling (AID 588534)
Method in brief: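 EC50 and efficacy values derive from Hill fits of a concentration series in a beta-lactamase reporter cell assay. Exposure is 18 hrs at 37 C, with CCF4 fluorescence as the readout.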

Sequence of Glucocorticoid receptor (Homo sapiens) (P04150 whole entry, looked up): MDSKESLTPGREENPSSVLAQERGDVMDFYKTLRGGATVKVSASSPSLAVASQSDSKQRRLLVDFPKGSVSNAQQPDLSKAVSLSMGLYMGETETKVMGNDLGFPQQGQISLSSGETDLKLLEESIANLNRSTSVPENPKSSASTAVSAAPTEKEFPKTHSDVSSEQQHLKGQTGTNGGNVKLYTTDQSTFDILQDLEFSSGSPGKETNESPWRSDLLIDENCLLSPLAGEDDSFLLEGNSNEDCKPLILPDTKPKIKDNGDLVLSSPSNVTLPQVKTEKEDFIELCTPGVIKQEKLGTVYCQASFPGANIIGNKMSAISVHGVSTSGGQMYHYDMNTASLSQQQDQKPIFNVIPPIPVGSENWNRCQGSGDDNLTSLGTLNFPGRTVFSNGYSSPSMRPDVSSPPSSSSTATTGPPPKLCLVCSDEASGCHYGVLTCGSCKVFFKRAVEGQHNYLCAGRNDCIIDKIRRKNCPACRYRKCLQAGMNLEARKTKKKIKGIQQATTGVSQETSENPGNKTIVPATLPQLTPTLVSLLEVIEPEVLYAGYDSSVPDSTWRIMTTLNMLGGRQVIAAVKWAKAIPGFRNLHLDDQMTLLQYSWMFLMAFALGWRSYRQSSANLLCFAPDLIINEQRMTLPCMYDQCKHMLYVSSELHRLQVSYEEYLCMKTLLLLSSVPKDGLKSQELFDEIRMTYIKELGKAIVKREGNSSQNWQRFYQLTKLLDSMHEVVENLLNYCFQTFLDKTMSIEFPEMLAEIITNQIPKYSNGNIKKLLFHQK
Sequence of Peroxisome proliferator-activated receptor delta (Homo sapiens) (Q03181 whole entry, looked up): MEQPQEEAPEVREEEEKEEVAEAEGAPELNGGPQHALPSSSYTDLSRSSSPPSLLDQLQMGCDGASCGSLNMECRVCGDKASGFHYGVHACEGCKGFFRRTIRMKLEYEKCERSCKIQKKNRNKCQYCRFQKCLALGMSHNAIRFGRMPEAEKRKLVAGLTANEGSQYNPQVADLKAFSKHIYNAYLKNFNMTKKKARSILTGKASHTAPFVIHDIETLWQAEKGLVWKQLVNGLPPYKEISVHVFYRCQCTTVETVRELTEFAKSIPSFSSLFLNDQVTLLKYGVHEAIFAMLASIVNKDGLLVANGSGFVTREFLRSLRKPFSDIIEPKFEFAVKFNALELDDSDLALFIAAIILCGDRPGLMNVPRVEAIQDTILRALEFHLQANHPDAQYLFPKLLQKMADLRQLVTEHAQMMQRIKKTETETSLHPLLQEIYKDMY
Sequence of Peroxisome proliferator-activated receptor gamma (Homo sapiens) (P37231 whole entry, looked up): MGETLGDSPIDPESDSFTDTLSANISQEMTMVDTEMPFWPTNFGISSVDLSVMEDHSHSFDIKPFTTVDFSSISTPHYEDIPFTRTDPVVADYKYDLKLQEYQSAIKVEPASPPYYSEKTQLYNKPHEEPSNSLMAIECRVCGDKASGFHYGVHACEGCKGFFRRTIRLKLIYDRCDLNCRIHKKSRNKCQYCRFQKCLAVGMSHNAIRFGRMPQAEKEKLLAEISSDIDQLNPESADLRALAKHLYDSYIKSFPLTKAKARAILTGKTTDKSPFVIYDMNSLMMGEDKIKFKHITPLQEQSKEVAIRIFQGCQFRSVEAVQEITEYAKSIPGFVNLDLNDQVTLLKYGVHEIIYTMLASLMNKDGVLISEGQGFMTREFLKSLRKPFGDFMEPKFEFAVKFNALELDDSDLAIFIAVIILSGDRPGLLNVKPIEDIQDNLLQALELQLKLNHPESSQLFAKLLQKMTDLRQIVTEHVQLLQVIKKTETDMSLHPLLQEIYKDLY
Sequence of Thyroid hormone receptor beta (Homo sapiens) (P10828 whole entry, looked up): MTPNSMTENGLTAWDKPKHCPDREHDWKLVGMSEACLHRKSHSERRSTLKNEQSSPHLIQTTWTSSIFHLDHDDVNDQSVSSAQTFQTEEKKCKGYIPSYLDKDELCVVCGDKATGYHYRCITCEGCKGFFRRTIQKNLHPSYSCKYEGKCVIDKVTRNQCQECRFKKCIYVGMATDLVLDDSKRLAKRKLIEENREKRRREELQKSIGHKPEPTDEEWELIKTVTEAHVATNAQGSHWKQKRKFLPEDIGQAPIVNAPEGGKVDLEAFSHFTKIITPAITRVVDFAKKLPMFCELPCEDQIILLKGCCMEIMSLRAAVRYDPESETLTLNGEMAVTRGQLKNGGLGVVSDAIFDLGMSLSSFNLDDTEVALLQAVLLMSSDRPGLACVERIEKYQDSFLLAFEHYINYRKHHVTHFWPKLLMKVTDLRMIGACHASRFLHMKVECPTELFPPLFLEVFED
Sequence of Retinoic acid receptor RXR-alpha (Homo sapiens) (P19793 whole entry, looked up): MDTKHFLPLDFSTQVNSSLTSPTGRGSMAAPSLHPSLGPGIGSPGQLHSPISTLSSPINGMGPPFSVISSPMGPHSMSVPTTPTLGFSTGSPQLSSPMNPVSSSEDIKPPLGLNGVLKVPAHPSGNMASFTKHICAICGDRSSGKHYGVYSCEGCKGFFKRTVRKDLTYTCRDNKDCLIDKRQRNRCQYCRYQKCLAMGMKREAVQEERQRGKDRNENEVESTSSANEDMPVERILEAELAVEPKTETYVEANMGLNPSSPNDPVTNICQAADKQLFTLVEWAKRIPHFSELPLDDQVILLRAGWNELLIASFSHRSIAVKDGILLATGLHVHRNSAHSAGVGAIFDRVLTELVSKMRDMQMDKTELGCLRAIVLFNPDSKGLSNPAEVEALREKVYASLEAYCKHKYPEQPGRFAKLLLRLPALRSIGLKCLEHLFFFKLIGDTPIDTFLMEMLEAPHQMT
Sequence of Estrogen receptor (Homo sapiens) (P03372 whole entry, looked up): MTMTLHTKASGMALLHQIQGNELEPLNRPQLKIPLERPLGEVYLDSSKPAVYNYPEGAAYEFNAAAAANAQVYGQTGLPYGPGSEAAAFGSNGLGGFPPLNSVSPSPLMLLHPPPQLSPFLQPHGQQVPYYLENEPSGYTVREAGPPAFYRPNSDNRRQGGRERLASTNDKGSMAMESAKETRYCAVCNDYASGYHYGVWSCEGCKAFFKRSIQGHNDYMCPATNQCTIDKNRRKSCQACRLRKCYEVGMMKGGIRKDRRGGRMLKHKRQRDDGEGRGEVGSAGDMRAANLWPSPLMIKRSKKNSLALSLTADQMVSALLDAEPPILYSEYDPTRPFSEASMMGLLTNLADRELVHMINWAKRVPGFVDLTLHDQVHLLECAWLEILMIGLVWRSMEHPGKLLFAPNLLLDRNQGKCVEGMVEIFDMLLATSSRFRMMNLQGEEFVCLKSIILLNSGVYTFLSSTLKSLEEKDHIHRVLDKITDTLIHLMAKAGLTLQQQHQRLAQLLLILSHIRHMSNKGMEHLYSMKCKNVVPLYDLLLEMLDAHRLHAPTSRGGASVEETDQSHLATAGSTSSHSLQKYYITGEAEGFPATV
Sequence of Vitamin D3 receptor (Homo sapiens) (P11473 whole entry, looked up): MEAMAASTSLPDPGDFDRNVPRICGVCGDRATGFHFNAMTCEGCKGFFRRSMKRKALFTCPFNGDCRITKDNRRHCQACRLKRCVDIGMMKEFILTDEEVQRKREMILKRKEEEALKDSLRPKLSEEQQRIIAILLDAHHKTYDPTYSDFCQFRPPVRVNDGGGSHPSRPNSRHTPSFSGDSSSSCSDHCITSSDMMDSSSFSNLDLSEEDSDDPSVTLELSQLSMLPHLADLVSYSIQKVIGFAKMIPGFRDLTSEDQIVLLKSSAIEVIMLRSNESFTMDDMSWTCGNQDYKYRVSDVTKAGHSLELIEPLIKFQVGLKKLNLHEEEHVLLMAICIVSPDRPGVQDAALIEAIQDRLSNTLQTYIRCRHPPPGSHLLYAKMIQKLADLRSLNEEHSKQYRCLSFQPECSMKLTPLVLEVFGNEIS
Sequence of Bile acid receptor (Homo sapiens) (Q96RI1 whole entry, looked up): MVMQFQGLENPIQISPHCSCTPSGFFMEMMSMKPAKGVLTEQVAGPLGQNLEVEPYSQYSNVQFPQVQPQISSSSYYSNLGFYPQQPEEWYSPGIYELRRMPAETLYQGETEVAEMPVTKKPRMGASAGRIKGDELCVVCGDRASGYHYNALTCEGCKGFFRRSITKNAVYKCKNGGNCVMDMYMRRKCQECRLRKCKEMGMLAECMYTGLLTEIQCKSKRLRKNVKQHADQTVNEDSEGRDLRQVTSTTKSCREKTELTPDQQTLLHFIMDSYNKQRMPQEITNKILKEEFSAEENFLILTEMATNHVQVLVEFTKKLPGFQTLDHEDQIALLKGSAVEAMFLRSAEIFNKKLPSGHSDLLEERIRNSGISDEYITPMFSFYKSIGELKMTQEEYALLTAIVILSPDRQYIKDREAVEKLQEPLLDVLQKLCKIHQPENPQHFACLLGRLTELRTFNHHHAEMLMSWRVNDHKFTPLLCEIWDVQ

| SMILES | Potency [1] | Potency [2] | outcome [3] | Potency [4] | Potency [5] | outcome [6] | Potency [7] | outcome [8] | activity change % (negative = inhibition) [9] | Potency [10] | activation [11] | outcome [12] | outcome [13] | activation [14] | Potency [15] | outcome [16] |
| --- | --- | --- | --- | --- | --- | --- | --- | --- | --- | --- | --- | --- | --- | --- | --- | --- |
| COc1nc(NC(C)C)nc(NC(C)C)n1 | inactive | inactive | inactive | inactive | inactive | inactive | inactive | inactive | 0.677% | inactive | -2.09% | inactive | inactive | – | – | – |
| O=C(O)COc1cc(Cl)c(Cl)cc1Cl | – | – | inactive | inactive | inactive | inactive | inactive | – | 7.44% | – | – | inactive | – | -6.14% | inactive | – |
| CC(C)OC(=O)Nc1cccc(Cl)c1 | – | inactive | inactive | – | inactive | inactive | inactive | inactive | 12.8% | inactive | 0.165% | – | – | – | – | inactive |
| CCC(=O)Nc1ccc(Cl)c(Cl)c1 | – | – | – | – | – | – | – | inactive | – | – | – | inactive | inactive | – | – | – |
| CCS(=O)CCSP(=O)(OC)OC (stereo not drawn) | inactive | inactive | inactive | inactive | – | inactive | – | inactive | -3.19% | inactive | -0.59% | inactive | inactive | 2.31% | – | inactive |
| CNC(=O)CSP(=S)(OC)OC | inactive | inactive | – | – | inactive | inactive | inactive | inactive | -15.4% and 6.49% | inactive | – | inactive | inactive | – | inactive | inactive |
| CCc1cccc(C)c1N(C(=O)CCl)C(C)COC (stereo not drawn) | – | – | – | – | – | inactive | – | – | – | 24.3 µM (active) | -1.58% | – | – | – | – | – |
| CC(C)(C)C(=O)C(Oc1ccc(Cl)cc1)n1cncn1 (stereo not drawn) | – | 39.8 µM (active) | – | – | inactive | inactive | – | inactive | -2.73% and -13.2% | inactive | -2.3% and -1.59% | inactive | – | -3.08% and -1.34% | inactive | inactive |
| CCCCSP(=O)(SCCCC)SCCCC | – | – | inactive | inactive | inactive | inactive | – | inactive | -17.4% | – | – | inactive | – | -15% | inactive | – |

— PubChem BioAssay (NCATS)
